Values joined by “and” are separate entries in the source; they are usually repeats but may differ in a detail not shown here. Equal values may be shown once. Some compounds were tested as several samples or in several runs, with calls that do not always agree. Active and inactive are the calls of the source. How the source made its calls: active means hit-call score of the fitted dose curve at least 0.9, where 1 is the maximum; inactive means score below 0.9.

Read-out in test [1]: Intercellular Adhesion Molecule 1 (ICAM1), ICAM1 (gene 3383)
In words: BSK_BF4T_ICAM1: BioMAP Diversity Plus: BF4T Assay for Intercellular Adhesion Molecule 1 (ICAM1) Biomarker Activity (AID 2284260). Particulars: primary human bronchial epithelial cells with fibroblasts. The procedure: (§1) BSK_BF4T is a cell-based, multiplexed-readout assay that uses bronchial epithelial cells and dermal fibroblasts, a human vascular primary cell, with measurements taken at 24 hours after chemical dosing in a microplate: 96-well plate.BSK_BF4T_ICAM1 is an assay component measured in the BSK_BF4T assay. It measures ICAM-1 antibody related to regulation of gene expression using ELISA technology.Data from the assay component BSK_BF4T_ICAM1 was analyzed at the endpoint, BSK_BF4T_ICAM1, in the positive analysis fitting direction relative to DMSO as the negative control and baseline of activity. Using a type of binding reporter, gain or loss-of-signal activity can be used to understand protein changes. To generalize the intended target to other relatable targets, this assay endpoint is annotated to the 'cell adhesion molecules' intended target family, where the subfamily is 'Immunoglobulin CAM'.
(§2) The levels of cell surface (or secreted, indicated by the prefix "s") biomarker endpoints were measured by ELISA. Overt cytotoxicity to cells in confluent adherent cultures (all systems other than the BT system) was assessed by measuring total protein levels using sulforhodamine B (SRB) staining in parallel cultures at the time of biomarker measurements, indicated as SRB endpoints. For proliferation assays for adherent cell types, individual cell types are cultured at sub-confluence and relative cell numbers quantified by SRB staining at time points optimized for each system (48 h: 3C and CASM3C systems; 72 h: BT and HDF3CGF systems; 96 h: SAg system). SRB was performed by staining cells with 0.1% SRB after fixation with 10% TCA and reading wells at 560 nm.Viability and proliferation of PBMC (T cells) was quantified by Alamar Blue reduction for the SAg and BT systems. For PBMC viability (referred to as PBMC Cytotoxicity within the assay endpoint names), cells were plated (75,000/well in a 96-well plate) and then chemical samples added for 1 h before addition of activators, SEB and TSST-1 (20 ng/mL final concentration each). Cells were incubated for 90 h. Then, Alamar Blue (20 uL/well) (Invitrogen, Cat DAL1100) was added for 6 h, and the plates were read with a fluorescence microplate reader at 546/580 nm (excitation/emission). For PBMC proliferation, cells were plated and activated as above but incubated for only 16 h prior to addition of Alamar Blue. Plates were read after 6 h.

Read-out in test [2]: Interleukin-8 (IL8), CXCL8 (gene 3576)
Description: BSK_MyoF_IL8: BioMAP Diversity Plus: MyoF Assay for Interleukin-8 (IL8) Biomarker Activity (AID 2284261). Particulars: primary human lung fibroblasts. The method in brief: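 In this multiplexed primary-cell system, fibroblasts from human lung are treated with chemicals, and IL-8 is detected by ELISA at 24 h, with DMSO serving as the negative reference.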

Read-out in the next test: CD90, THY1 (gene 7070)
In words: BSK_BF4T_CD90: BioMAP Diversity Plus: BF4T Assay for CD90 Biomarker Activity (AID 2284262). Particulars: primary human bronchial epithelial cells with fibroblasts. The gist of the method:
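CD90 levels by ELISA after 24 h treatment of human bronchial epithelial cell/dermal fibroblast cultures, analysed versus DMSO. Overt cytotoxicity checked in parallel cultures by sulforhodamine B staining.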

Read-out in test [3]: Interleukin-8 (IL8), CXCL8 (gene 3576)
Description: BSK_BF4T_IL8: BioMAP Diversity Plus: BF4T Assay for Interleukin-8 (IL8) Biomarker Activity (AID 2284263). Particulars: primary human bronchial epithelial cells with fibroblasts. The gist of the method:
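Human bronchial epithelial cells with dermal fibroblasts co-culture; IL-8 measured by ELISA 24 hours after dosing, fitted vs DMSO. Cytotoxicity tracked in parallel cultures by SRB total-protein staining.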

Read-out in test [4]: Interleukin-1 alpha (IL1a), IL1A (gene 3552)
In words: BSK_BF4T_IL1a: BioMAP Diversity Plus: BF4T Assay for Interleukin-1 alpha (IL1a) Biomarker Activity (AID 2284264). Particulars: primary human bronchial epithelial cells with fibroblasts. The procedure:
as §1, with “plate.BSK_BF4T_IL1a” for “plate.BSK_BF4T_ICAM1”, “IL-1a” for “ICAM-1”, “BSK_BF4T_IL1a” for “BSK_BF4T_ICAM1”, “BSK_BF4T_IL1a,” for “BSK_BF4T_ICAM1,”, “'cytokine'” for “'cell adhesion molecules'”, “'interleukins'.” for “'Immunoglobulin CAM'.”
as §2

Read-out in the next test: Decorin, DCN (gene 1634)
In words: BSK_MyoF_Decorin: BioMAP Diversity Plus: MyoF Assay for Decorin Biomarker Activity (AID 2284265). Particulars: primary human lung fibroblasts. The gist of the method: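 Lung fibroblast cultures, 24 h chemical exposure. Decorin by ELISA, positive fitting direction, DMSO baseline.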

Read-out in another test: KRT18 (gene 3875)
Description: BSK_BF4T_Keratin818: BioMAP Diversity Plus: BF4T Assay for Keratin 818 Biomarker Activity (AID 2284266). Particulars: primary human bronchial epithelial cells with fibroblasts. As to the method: as §1, with “plate.BSK_BF4T_Keratin818” for “plate.BSK_BF4T_ICAM1”, “Keratin 8/18” for “ICAM-1”, “BSK_BF4T_Keratin818” for “BSK_BF4T_ICAM1”, “BSK_BF4T_Keratin818,” for “BSK_BF4T_ICAM1,”, “'keratin'.” for “'Immunoglobulin CAM'.”
as §2

Test [5] in a line: BSK_MyoF_SRB: Viability Assessment in the BioMAP Diversity Plus: MyoF Assay (AID 2284267).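 Further: total protein by SRB absorbance in parallel cultures as cytotoxicity measure; cells assessed 24 h after compound addition.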 Particulars: primary human lung fibroblasts. As to the method:
BSK_MyoF is a cell-based, multiplexed-readout assay that uses lung fibroblasts, […], with measurements taken at 24 hours after chemical dosing in a microplate: 96-well plate.BSK_MyoF_SRB is an assay component measured in the BSK_MyoF assay. It measures 0.1% sulforhodamine related to cell death using Sulforhodamine staining technology.Data from the assay component BSK_MyoF_SRB was analyzed at the endpoint, BSK_MyoF_SRB, in the positive analysis fitting direction relative to DMSO as the negative control and baseline of activity. Using a type of viability reporter, gain or loss-of-signal activity can be used to understand protein changes. To generalize the intended target to other relatable targets, this assay endpoint is annotated to the 'cell morphology' intended target family, where the subfamily is 'cell conformation'.
as §2

Read-out in test [6]: Matrix Metallopeptidase 1 (MMP1), MMP1 (gene 4312)
In words: BSK_MyoF_MMP1: BioMAP Diversity Plus: MyoF Assay for Matrix Metallopeptidase 1 (MMP1) Biomarker Activity (AID 2284268). Particulars: primary human lung fibroblasts. The method in brief: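 MMP1 measured by ELISA 24 h after dosing primary human lung fibroblasts; cytotoxicity checked in parallel cultures by sulforhodamine B total-protein staining read at 560 nm.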

Read-out in test [7]: TIMP metallopeptidase inhibitor 1 (TIMP1), TIMP1 (gene 7076)
Description: BSK_MyoF_TIMP1: BioMAP Diversity Plus: MyoF Assay for TIMP metallopeptidase inhibitor 1 (TIMP1) Biomarker Activity (AID 2284269). Particulars: primary human lung fibroblasts. The gist of the method: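 Primary human lung fibroblasts, MyoF multiplex system; chemical exposure 24 h; TIMP-1 by ELISA; positive fitting direction vs DMSO control.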

`O=C(O)C(F)(F)C(F)(F)C(F)(F)C(F)(F)C(F)(F)C(F)(F)C(F)(F)C(F)(F)C(F)(F)F`: the AC50 in test [1] is 11.6 µM (active) and 14.5 µM (active); in test [2] it was 54.6 µM (active); with CD90, THY1 (gene 7070), 19 µM (active) and 19.4 µM (active); in [4], 14.3 µM (active) and 48 µM (active); in the test with Decorin, DCN (gene 1634), 23.6 µM (active) and 22.3 µM (active); with KRT18 (gene 3875), 15 µM (active). The AC50 was 50 µM (active) and 38.9 µM (active) in [5]; 45 µM (active) in [6]; 50.6 µM (active) and 37.4 µM (active) in test [7]. The outcome (in test [2]; in test [3]; with KRT18 (gene 3875); in test [6]) was inactive.
Regarding `Sc1ccccc1`, the outcome was “inactive” in test [2]; “inactive” with Decorin, DCN (gene 1634); “inactive” in [5]; “inactive” in [6]; “inactive” in test [7].
`O=S(=O)(O)C(F)(F)C(F)(F)C(F)(F)C(F)(F)F`: the outcome in test [1] is “inactive”; in test [2] it was “inactive”; with CD90, THY1 (gene 7070) it was “inactive”; in test [3], “inactive”; in test [4], “inactive”; with Decorin, DCN (gene 1634), “inactive”. Also, the result (in the test with KRT18 (gene 3875); in [5]; in test [6]; in test [7]) was inactive.
With `O=C(O)C(F)(F)C(F)(F)C(F)(F)C(F)(F)C(F)(F)C(F)(F)C(F)(F)C(F)(F)F`, the AC50 in [1] is 22.2 µM (active) and 38.1 µM (active); in test [3], 48 µM (active) and 48.7 µM (active); in [4], 48.7 µM (active) and 52.5 µM (active); with KRT18 (gene 3875), 51.6 µM (active) and 55.1 µM (active). Moreover, the outcome was “inactive” in test [2]; “inactive” with CD90, THY1 (gene 7070); “inactive” with Decorin, DCN (gene 1634); “inactive” in test [5]; “inactive” in test [6]; “inactive” in test [7].
As to `O=S(=O)(O)C(F)(F)C(F)(F)C(F)(F)C(F)(F)C(F)(F)C(F)(F)F`, the outcome in test [1] is “inactive”; in test [2], “inactive”; in the test with CD90, THY1 (gene 7070) it was “inactive”; in [3], “inactive”; in test [4], “inactive”; in the test with Decorin, DCN (gene 1634), “inactive”. Moreover, the result (with KRT18 (gene 3875); in test [5]; in test [6]; in test [7]) was inactive.
Take `Oc1c(Cl)c(Cl)c(Cl)c(Cl)c1Cl`: the AC50 is 0.595 µM (active) in [2]; 10.2 µM (active) in the test with Decorin, DCN (gene 1634); 6.05 µM (active) in test [5]; 11.5 µM (active) in test [6]; 9.53 µM (active) in test [7].
In the case of `NS(=O)(=O)C(F)(F)C(F)(F)C(F)(F)C(F)(F)C(F)(F)C(F)(F)C(F)(F)C(F)(F)F`, the AC50 in test [1] was 47.2 µM (active) and 36 µM (active); in test [2], 53 µM (active) and 50.7 µM (active); with CD90, THY1 (gene 7070) it was 30 µM (active) and 21.8 µM (active); in test [3], 49.2 µM (active) and 48.2 µM (active); in test [4], 44.9 µM (active) and 24.2 µM (active); with Decorin, DCN (gene 1634) it was 52.9 µM (active). The AC50 with KRT18 (gene 3875) was 44.7 µM (active) and 31.5 µM (active); in test [5] it was 43.1 µM (active) and 42.8 µM (active); in [7], 35.1 µM (active) and 21.5 µM (active). Moreover, the outcome with Decorin, DCN (gene 1634) was “inactive”; in [6], “inactive”.
For the molecule `O=C(O)C(F)(F)C(F)(F)C(F)(F)C(F)(F)C(F)(F)F`, the outcome in test [1] was “inactive”; in [2] it was “inactive”; in the test with CD90, THY1 (gene 7070), “inactive”; in test [3] it was “inactive”; in [4] it was “inactive”; in the test with Decorin, DCN (gene 1634), “inactive”. Also, the outcome (in the test with KRT18 (gene 3875); in [5]; in test [6]; in test [7]) was inactive.

The values above are taken from PubChem BioAssay (EPA / NIEHS).
